Active and inactive are the calls of the source.
Tests used:
[1] = E. coli DRC41 culture turbidity changes, primary screen, E. coli filamentation inducer project, strain DRC41, OD650, 48 h (AID 1152);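 note: E. coli MC1000 strain DRC41 lacking acrAB efflux pump and sulA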; conditions: E. coli DRC41 (acrAB sulA), higher = more signal, called active from +8 up or from −8 down
[2] = small-molecule binders of probe aLefty1, primary screen, biochemical, small-molecule microarray, 635/667 nm fluorescence (AID 1153); conditions: higher = more signal;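 note: score merges spot fluorescence with signal-to-noise ratio from the scanned slide images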
[3] = PSAC antagonists in infected red cells, primary screen, cell-based, P. falciparum Indochina, OD700, 1 h (AID 1154); conditions: P. falciparum Indochina infected RBC osmotic lysis, higher = more signal, called active from +8 up or from −8 down
[4] = PSAC antagonists in infected red cells, primary screen, cell-based, P. falciparum Indochina, OD700, 2 h (AID 1155);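 note: lysis reports solute entry through the parasite surface anion channel PSAC; channel blockers reduce lysis of infected cells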; conditions: P. falciparum Indochina infected erythrocytes, osmotic lysis OD700; higher = more signal, called active from +8 up or from −8 down
[5] = osmotic lysis modulators in infected erythrocytes, primary screen, PSAC antagonist project, cell-based, P. falciparum Indochina, OD700, 3 h (AID 1156); conditions: higher = more signal, called active from +8 up or from −8 down
[6] = PSAC antagonists in infected red cells, primary screen, cell-based, P. falciparum Indochina, OD700, 18 h (AID 1157); conditions: P. falciparum Indochina infected erythrocytes, osmotic lysis OD700, 18 h; higher = more signal, called active from +8 up or from −8 down
[7] = modulators of S6 phosphorylation in cells, primary screen, cell-based, A549, cytoblot, luminescence, serum-stimulated (AID 1158); conditions: A549 phospho-S6 cytoblot, 5 h, higher = more signal;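 note: serum-stimulated A549 lung adenocarcinoma cells; signal is phosphorylated S6 detected by cytoblot immunostaining with HRP secondary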
[8] = target: NADPH oxidase 2 (Homo sapiens) (UniProt P04839); experiment: NOX2-dependent H2O2 signal modulators, primary screen, NOX inhibitor project, cell-based, HEK293-NOX2, PMA-stimulated, Amplex Red fluorescence (AID 1159); conditions: 45 min, higher = more signal, called active from +8 up or from −8 down; note: test concentration not given here
Sequence of NADPH oxidase 2 (Homo sapiens) (P04839 whole entry, looked up): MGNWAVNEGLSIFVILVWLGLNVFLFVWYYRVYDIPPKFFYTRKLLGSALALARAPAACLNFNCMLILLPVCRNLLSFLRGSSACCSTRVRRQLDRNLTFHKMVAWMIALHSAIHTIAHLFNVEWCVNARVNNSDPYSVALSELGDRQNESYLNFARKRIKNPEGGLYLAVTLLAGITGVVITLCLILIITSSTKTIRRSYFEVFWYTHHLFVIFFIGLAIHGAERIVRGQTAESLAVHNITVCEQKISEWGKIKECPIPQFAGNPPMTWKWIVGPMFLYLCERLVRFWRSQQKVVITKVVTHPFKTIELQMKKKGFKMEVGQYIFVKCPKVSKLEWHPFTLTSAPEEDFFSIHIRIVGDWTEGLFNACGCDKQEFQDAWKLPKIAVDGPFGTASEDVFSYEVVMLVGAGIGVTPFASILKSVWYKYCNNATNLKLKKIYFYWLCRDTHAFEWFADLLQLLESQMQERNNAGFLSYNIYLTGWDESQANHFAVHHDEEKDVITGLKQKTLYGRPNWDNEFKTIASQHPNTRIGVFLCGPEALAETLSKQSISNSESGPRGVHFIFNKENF

[9] = target: NADPH oxidase 4 (Homo sapiens) (UniProt Q9NPH5); experiment: NOX4-dependent H2O2 signal modulators, primary screen, NOX inhibitor project, cell-based, HEK293-NOX4, tetracycline-induced, Amplex Red fluorescence (AID 1160); conditions: 45 min, higher = more signal, called active from +8 up or from −8 down
Sequence of NADPH oxidase 4 (Homo sapiens) (Q9NPH5 whole entry, looked up): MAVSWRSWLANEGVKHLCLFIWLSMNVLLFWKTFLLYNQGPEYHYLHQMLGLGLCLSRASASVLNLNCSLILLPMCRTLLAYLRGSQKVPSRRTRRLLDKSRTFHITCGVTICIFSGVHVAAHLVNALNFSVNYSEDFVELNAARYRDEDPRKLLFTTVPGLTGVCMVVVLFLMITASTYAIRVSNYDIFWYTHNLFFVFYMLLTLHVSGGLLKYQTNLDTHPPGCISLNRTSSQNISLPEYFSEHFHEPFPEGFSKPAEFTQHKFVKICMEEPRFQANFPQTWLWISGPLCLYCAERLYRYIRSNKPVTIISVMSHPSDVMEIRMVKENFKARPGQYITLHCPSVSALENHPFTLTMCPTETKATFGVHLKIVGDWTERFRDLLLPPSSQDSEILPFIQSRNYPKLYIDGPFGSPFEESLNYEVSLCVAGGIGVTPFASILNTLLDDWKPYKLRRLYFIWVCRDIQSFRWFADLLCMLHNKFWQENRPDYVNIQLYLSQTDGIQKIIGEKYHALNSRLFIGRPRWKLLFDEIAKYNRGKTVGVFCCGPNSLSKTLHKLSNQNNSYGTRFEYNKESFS

[10] = target: NADPH oxidase 5 (Homo sapiens) (UniProt Q96PH1); experiment: NOX5-dependent H2O2 signal modulators, primary screen, NOX inhibitor project, cell-based, HEK293-NOX5, Amplex Red fluorescence (AID 1161); conditions: HEK293-NOX5, ionomycin, 45 min, higher = more signal
Sequence of NADPH oxidase 5 (Homo sapiens) (Q96PH1 whole entry, looked up): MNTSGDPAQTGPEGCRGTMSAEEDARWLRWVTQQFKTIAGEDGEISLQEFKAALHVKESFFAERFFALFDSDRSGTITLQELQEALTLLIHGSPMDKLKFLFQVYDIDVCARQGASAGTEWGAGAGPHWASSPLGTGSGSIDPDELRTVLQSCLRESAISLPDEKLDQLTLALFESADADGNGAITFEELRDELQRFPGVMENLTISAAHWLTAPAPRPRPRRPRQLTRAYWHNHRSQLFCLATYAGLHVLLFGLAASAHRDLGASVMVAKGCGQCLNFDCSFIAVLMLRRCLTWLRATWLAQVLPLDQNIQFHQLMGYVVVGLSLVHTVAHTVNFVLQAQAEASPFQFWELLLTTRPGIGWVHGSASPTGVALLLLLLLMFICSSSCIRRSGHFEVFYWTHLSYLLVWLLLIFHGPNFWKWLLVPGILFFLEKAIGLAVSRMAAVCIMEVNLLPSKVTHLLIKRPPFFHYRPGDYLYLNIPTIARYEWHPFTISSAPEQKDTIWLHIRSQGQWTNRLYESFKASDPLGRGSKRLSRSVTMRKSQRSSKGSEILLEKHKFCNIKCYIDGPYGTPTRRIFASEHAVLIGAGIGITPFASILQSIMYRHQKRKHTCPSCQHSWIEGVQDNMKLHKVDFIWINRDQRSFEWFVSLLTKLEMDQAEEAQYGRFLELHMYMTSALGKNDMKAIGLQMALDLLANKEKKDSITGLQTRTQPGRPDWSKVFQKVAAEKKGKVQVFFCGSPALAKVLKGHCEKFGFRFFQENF

[11] = A549 cell viability effects, profiling panel, calcein-AM fluorescence, 48 h, basal (AID 1162); conditions: higher = more signal; note: test concentration not given here
[12] = adipocyte viability effects, profiling panel, cell-based, 3T3-L1 adipocytes, calcein-AM fluorescence, 48 h, basal (AID 1163); conditions: 3T3-L1 adipocytes viability, higher = more signal; note: test concentration not given here
[13] = HepG2 cell viability effects, profiling panel, calcein-AM fluorescence, 48 h, basal (AID 1164); conditions: higher = more signal; note: test concentration not given here
[14] = MM1S cell viability effects, profiling panel, calcein-AM fluorescence, 48 h, basal (AID 1165); conditions: higher = more signal;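 note: viability of MM1S multiple myeloma cells under basal unstimulated conditions; test concentration not given here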
[15] = basal RPMI8226 viability, no added stimulus, profiling panel, cell-based, calcein-AM fluorescence, 48 h, PK04 Diversity Set (AID 1166); conditions: RPMI8226 myeloma viability, higher = more signal;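 note: cells grown under basal conditions without added stimulus; test concentration not given here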
[16] = basal HepG2 mitochondrial membrane potential changes, profiling panel, cell-based, JC-1 fluorescence, 24 h, 100 nL compound (AID 1167); conditions: higher = more signal; note: test concentration not given here
[17] = basal 3T3-L1 adipocyte mitochondrial potential changes, profiling panel, cell-based, JC-1 fluorescence, 3T3-L1 adipocytes, 24 h, 100 nL compound (AID 1168); conditions: JC-1 mitochondrial fluorescence, higher = more signal, called active from +8 up or from −8 down; note: test concentration not given here
[18] = basal RPMI8226 mitochondrial membrane potential changes, profiling panel, cell-based, JC-1 fluorescence, 24 h, 100 nL compound (AID 1169); conditions: RPMI8226 myeloma, JC-1 mitochondrial potential fluorescence, higher = more signal; note: test concentration not given here
[19] = basal MM1S mitochondrial membrane potential changes, profiling panel, cell-based, JC-1 fluorescence, 24 h, 100 nL compound (AID 1170); conditions: higher = more signal; note: test concentration not given here
[20] = A549 lung cancer cell viability effects, profiling panel, resazurin fluorescence, 24 h, PK04 Diversity Set (AID 1171); conditions: higher = more signal, called active from +8 up or from −8 down; note: test concentration not given here

| SMILES | z-score [1] | composite z-score [2] | z-score [3] | z-score [4] | z-score [5] | z-score [6] | z-score [7] | z-score [8] | z-score [9] | z-score [10] | z-score [11] | z-score [12] | z-score [13] | z-score [14] | z-score [15] | z-score [16] | z-score [17] | z-score [18] | z-score [19] | z-score [20] |
| --- | --- | --- | --- | --- | --- | --- | --- | --- | --- | --- | --- | --- | --- | --- | --- | --- | --- | --- | --- | --- |
| COCCOC(=O)N1C(=O)[C@@]2(c3cc(C#CCC(C(=O)OC)C(=O)OC)ccc31)[C@H](c1ccccc1OCCO)N1[C@H](c3ccccc3)[C@H](c3ccccc3)OC(=O)[C@H]1[C@@H]2C(=O)N1CCN(c2ncccn2)CC1 | 1.2 (inactive) | 1.16 | 2.83 (inactive) | 1.11 (inactive) | 1.28 (inactive) | 0.851 (inactive) | -0.139 | 0.823 (inactive) | 0.656 (inactive) | 1.27 | -0.0169 | 1.16 | 0.469 | -1.59 | -2.45 | 0.8 | 2.27 (inactive) | -0.78 | -0.522 | 0.934 (inactive) |
| CO[C@H]1O[C@H](CO)[C@@H](OC(=O)Nc2ccc(Oc3ccccc3)cc2)[C@H](OC(=O)Nc2ccc3c(c2)OCO3)[C@H]1OC(=O)Nc1ccc2c(c1)OCO2 | 0.97 (inactive) | 0.523 | 7.24 (inactive) | 0.996 (inactive) | 0.902 (inactive) | 0.397 (inactive) | 1.2 | 0.706 (inactive) | -1.65 (inactive) | -0.714 | -0.331 | 0.377 | 0.106 | -0.789 | -0.594 | -0.185 | 2.17 (inactive) | -0.583 | 0.818 | 0.104 (inactive) |
| CC(C)[Si]1(C(C)C)O[C@@H](c2ccccc2)c2cc(-c3ccc(-c4ccc(Cl)c(Cl)c4)o3)nc(-c3ccccc3)c21 | -1.12 (inactive) | -0.0611 | 0.704 (inactive) | 0.0805 (inactive) | -0.449 (inactive) | 0.656 (inactive) | -0.121 | -0.364 (inactive) | 1.36 (inactive) | 1.26 | 0.272 | -0.277 | 0.428 | -2.62 | -3.09 | -1.87 | -1.06 (inactive) | -0.395 | -0.582 | 0.613 (inactive) |
| COc1ccc([Si](C)(C)[C@H]2[C@H](CC(=O)N3Cc4ccccc4C[C@H]3CO)O[C@@]3(C(=O)N(Cc4cccc(N5CCC5=O)c4)c4ccccc43)[C@@H]2C)cc1 | -0.372 (inactive) | -0.0536 | 5.46 (inactive) | 1.63 (inactive) | 0.011 (inactive) | 1.09 (inactive) | -0.0301 | -1.15 (inactive) | -0.95 (inactive) | -1.44 | 0.0575 | 0.441 | -0.616 | -2.68 | -3 | 0.419 | 0.465 (inactive) | -1.02 | -1.23 | -0.919 (inactive) |

Reference: PubChem BioAssay
